Test results: PubChem BioAssay AID938 (National Center for Advancing Translational Sciences (NCATS), 2007)
Several values for one entry are separate records, joined by “and”; a condition that tells them apart may be missing. Equal values may be shown once. Among all 73,000 compounds or so, about 1,800 (2.5%) were called active. Another 13% or so got no clear call; they are omitted. The call rests on the fitted dose curve; in most records, active means well fitted activation curve with a large enough effect; inconclusive means small, poorly fitted or top-dose-only effect; inactive means no such curve, though single readings can be large or run the other way. Only a selection was taken, and actives are over-represented in it overall. Where a structure was tested more than once in an assay, its records may differ in their call.

Assay: qHTS Assay for Agonists of the Thyroid Stimulating Hormone Receptor: Activators of Intracellular cAMP Concentrations in Parental HEK 293; further: nearly all actives have a fitted effect of over 55% in size; on activation: % of control where 0% means no effect
Conditions: parental HEK293 CNG cAMP sensor, membrane potential fluorescence; series mostly up to 57.1 µM; activation: at the top concentration
Source text: NIH Chemical Genomics Center [NCGC]
NIH Molecular Libraries Screening Centers Network [MLSCN]
PI Name: Dr. Marvin Gershengorn
This cell based assay utilized a cyclic nucleotide gated ion channel (CNG) as a biosensor for cAMP induction. HEK 293 cells stably expressing the modified CNG were purchased from BD biosciences (http://www.atto.com/products/actone/features_benefits.shtml) . Stimulation of cAMP production causes the CNG to open and subsequent membrane depolarization to occur. A fluorescent membrane potential dye (BD biosciences) was utilized to detect cAMP stimulation in cells.
The cells were maintained in DMEM medium (Invitrogen) containing 10 % FBS (Hyclone), 100 units/ml Penicillin, 100 ug/ml Streptomycin (Invitrogen), and 250 ug/ml Geneticin (Invitrogen) and 1 ug/ml Puromycin (Invitrogen) at 37C in 5% CO2. This assay was used as a counterscreen to "qHTS Assay for Agonists of the Thyroid Stimulating Hormone Receptor", to control for compounds signaling through endogenous receptors and other targets of HEK 293 cells.
NCGC Assay Protocol Summary:
High Throughput Screening. Freshly passaged cells were dispensed into 1536-well assay plates at 4 ul/well in DMEM containing phenol red (Invitrogen), 10% FCS (Hyclone), and 100 units/ml Penicillin, 100 ug/ml Streptomycin (Invitrogen) and incubated at 37 C with 5% CO2 for 20 to 36 hrs before the robotic screening. The screen was initiated by addition of 4 ul/well membrane potential dye containing 100 uM RO 20-1724 (Sigma Aldrich), followed by 60 min incubation at room temperature to allow for dye equilibration across the cell membrane. 23 nl/well compound or control was then added to the assay plates, which were incubated for additional 30 min before reading a Envision fluorescence plate reader (Perkin Elmer) in bottom-read mode for fluorescence intensity (emission at 590 nm).
Keywords: cAMP, CNG Ion Channel, quantitative high throughput screening, qHTS, HTS, probe identification, CNG, cAMP, cyclic nucleotide gated ion channel PubChem
Potency means the concentration at half of the fitted maximal effect.

SMILES | activation | Potency
N#CCCCl | – | inactive
C[C@@]1([C@@H](NP(=O)(c2ccccc2)c2ccccc2)c2ccccc2)C[C@H]1CCO | – | 15.8 µM (active)
CC(C)(c1ccccc1)c1ccc(O)cc1 | 14.7% (inactive) | –
CCCCC#N | 8.65% (inactive) | –
CC(C)(c1ccc(OC[C@@H]2CO2)cc1)c1ccc(OC[C@H]2CO2)cc1 | 23.3% (inactive) | –
CC(C)CC(C)Nc1ccc(Nc2ccccc2)cc1 (stereo not given) | -10.5% (inactive) | –
Fc1ccc(C(OCCN2CCN(C/C=C\c3ccccc3)CC2)c2ccc(F)cc2)cc1 | -30.9% (inactive) | –
ClC(Cl)(Cl)c1ccccc1 | – | inactive
c1ccc(C2NCc3ccccc3-n3cccc32)cc1 (stereo not given) | – | 25.1 µM (active)
COc1ccc(C2NCc3ccc4c(c3-n3cccc32)OCO4)cc1OC (stereo not given) | 19.3% (inactive) | –
NCCc1c[nH]c2ccc(O)cc12 | – | inactive and 31.6 µM (active)
C/C(CCc1c[nH]c2ccccc12)=N\O | 2.11% (inactive) | –
O=C1C2(Cl)C3(Cl)C4(Cl)C(Cl)(Cl)C5(Cl)C3(Cl)C1(Cl)C5(Cl)C24Cl (stereo not given) | – | inactive
CC(C)(C)C(O)(CCc1ccc(Cl)cc1)Cn1cncn1 (stereo not given) | 1.41% (inactive) | –
O=[N+]([O-])c1ccc(Cl)c(Cl)c1 | 11.3% (inactive) | –
